Molecules are shown by their SMILES. “And” between values parts separate entries of the source, which are not always exact repeats. Identical values can stand only once. Hit rate of the full screen: of about 16,000 compounds, about 5,700 (36%) were called active. Roughly 24% stayed inconclusive and do not appear here. Calls come from the whole dose curve; as a rule, active = well fitted curve in the direction sought with a large enough effect; inconclusive = small, poorly fitted or top-dose-only effect, or effect the other way; inactive = no such curve, though single readings can be large or run the other way. The list shows a part of the results. Where a structure was tested more than once in an assay, its records may differ in their call.

AC50 and activity, negative = inhibition data for 90 compounds are collected here from PubChem BioAssay AID1851 (National Center for Advancing Translational Sciences (NCATS), 2009).
% is set by controls: 0 for no effect and ±100 for the full control effect.

In the experiment the target is Cytochrome P450 1A2 (Homo sapiens) (UniProt P05177). The experiment can be described thus: Cytochrome panel assay with activity outcomes. Particulars: recombinant CYP, pro-luciferin dealkylation, luminescence, p450-cyp1a2; series mostly up to 57.1 µM.
Cytochrome P450 1A2 (Homo sapiens), sequence (P05177 whole entry, looked up): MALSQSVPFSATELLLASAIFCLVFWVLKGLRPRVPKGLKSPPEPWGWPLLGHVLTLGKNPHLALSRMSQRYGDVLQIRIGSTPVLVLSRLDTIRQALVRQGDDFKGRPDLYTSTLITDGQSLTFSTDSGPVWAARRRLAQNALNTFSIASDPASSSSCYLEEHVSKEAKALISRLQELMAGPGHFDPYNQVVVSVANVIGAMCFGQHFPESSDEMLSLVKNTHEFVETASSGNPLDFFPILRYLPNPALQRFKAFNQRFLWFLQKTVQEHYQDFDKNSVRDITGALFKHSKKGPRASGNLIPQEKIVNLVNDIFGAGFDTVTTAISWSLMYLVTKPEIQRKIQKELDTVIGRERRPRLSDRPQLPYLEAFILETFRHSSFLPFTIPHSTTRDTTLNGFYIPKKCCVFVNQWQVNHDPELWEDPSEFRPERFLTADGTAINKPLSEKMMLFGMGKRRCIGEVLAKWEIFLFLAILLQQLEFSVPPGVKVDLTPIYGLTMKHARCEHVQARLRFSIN
On to `CCNC(=S)NNC(=O)Cc1ccccc1`, for which the AC50 result is “inactive”.

With `CCC(=O)NNC(=O)CCC(=O)Nc1ccccc1`, the AC50 result is “inactive”.

With `COc1ccc(-c2cc(C(F)(F)F)nc(N3CCOCC3)n2)cc1OC`, the AC50 was 0.501 µM (active).

Take `CCOC(=O)N1CCN(C(=O)CNS(=O)(=O)c2cccs2)CC1`: the AC50 result is “inactive”.

`COC(=O)[C@@]1(Cc2ccc(F)cc2)[C@@H]2[C@@H](CC(=O)[C@H]2CC(=O)C(=O)N(C)C)CN1C(=O)c1ccccc1`: the AC50 result is “inactive”.

On to `Cn1c(=O)c(-c2cccs2)nc2cnc(N3CCNCC3)nc21`, for which the AC50 is 10 µM (active).

In the case of `O=S(=O)(C[C@H](O)C(Cl)(Cl)Cl)NNc1ccccc1`, the activity, negative = inhibition was 0.811% [at 2.29 µM] (inactive).

Regarding `CCNc1ncc2nc(-c3ccccc3)c(=O)n(CCOC)c2n1`, the AC50 was 3.16 µM (active).

Turning to `C#CCCCO/N=C1/C[C@@H](O)[C@@H](O)[C@@H]2[C@@H]3C(=O)N(C4CCCCC4)C(=O)[C@H]3CC[C@@H]12`, the activity, negative = inhibition is 1.04% [at 11.4 µM] (inactive).

Regarding `Cc1cnc(CNc2ncnc3ccc(-c4ccccc4C(F)(F)F)cc23)cn1`, the AC50 is 12.6 µM (active).

For the compound `O=C(O)c1c2ccccc2cc2ccccc12`, the AC50 was 0.2 µM (active).

`Cc1[nH]nc2nc(SCC(=O)NCC3CCCO3)n(-c3ccc(Br)cc3)c(=N)c12` (stereo not given): the AC50 is 10 µM (active).

In the case of `COc1cccc(Cn2c(=O)c(-c3cc(F)cc(F)c3)nc3cnc(N4CCNCC4)nc32)c1`, the AC50 entry was “inactive”.

Consider `COc1cccc(C(=O)NNC2=CC(=O)CC(C)(C)C2)c1`, for which the AC50 result is “inactive”.

For the compound `COc1ccc2[nH]c3c(NCCCN4CCCC4=O)ncnc3c2c1`, the AC50 is 11.2 µM (active).

`N#Cc1c(N2CCN(C(=O)c3ccccc3Cl)CC2)nc(-c2ccccc2)c2c1CCCC2`: the AC50 entry was “inactive”.

With `Brc1ccc(C2=Nn3c(nnc3-c3cccnc3)SC2)s1`, the AC50 is 5.01 µM (active).

For `O=C(N/N=C/c1ccc2c(c1)OCO2)/C(=C/c1ccc2c(c1)OCO2)NC(=O)c1ccccc1`, the AC50 entry was “inactive”.

Turning to `Cc1ccc(NC(=O)c2ccc(CSc3nnc(-c4ccncc4)n3C)cc2)cc1`, the AC50 result is “inactive”.

For the compound `CC(C)(CO)Cc1cc(C(C)(C)C)c(O)c(C(C)(C)C)c1`, the concentration at half-maximal activity (AC50) was 25.1 µM (active).

Regarding `COc1cccc(C2=NOC(C(=O)NCc3ccccn3)C2)c1` (stereo not given), the AC50 result is “inactive”.

In the case of `O=C(Nc1ccc(Cl)c(C(F)(F)F)c1)C1CCCN(S(=O)(=O)c2cnc[nH]2)C1` (stereo not given), the half-maximal activity concentration (AC50) was 15.8 µM (active).

For `CCOC(=O)CSC1=NC(=O)/C(=C\c2ccc(OC(C)=O)cc2)S1`, the concentration at half-maximal activity (AC50) was 25.1 µM (active).

Consider `COc1ccc2c(c1)OC1=C(C(=O)CCC1)C2C1=C(O)CCCC1=O` (stereo not given), for which the concentration at half-maximal activity (AC50) is 7.08 µM (active).

On to `Cn1c(=O)c2c(nc(N3CCN(c4ccccn4)CC3)n2Cc2ccc(Cl)cc2Cl)n(C)c1=O`, for which the AC50 result was “inactive”.

For `C[N+](C)(C)CCCSc1nc2ccccc2[nH]1`, the activity, negative = inhibition was -15.1% [at 11.4 µM] (inactive).

Regarding `C#CCCCO/N=C1/C[C@@H](O)[C@@H](O)[C@@H]2[C@@H]3C(=O)N(CC)C(=O)[C@H]3CC[C@@H]12`, the activity, negative = inhibition is -3.56% [at 11.4 µM] (inactive).

Consider `CC(=O)NCCNc1ncnc2ccc(-c3cccc(NS(C)(=O)=O)c3)cc12`, for which the AC50 is 15.8 µM (active).

Take `C#CCSc1nnc(-c2cc3c(C(F)(F)F)nn(C)c3s2)n1C`: the AC50 is 1.12 µM (active).

Take `CC(C)[C@H](NC(=O)OC(C)(C)C)[C@@H](O)CC(=O)OC(C)(C)C`: the activity, negative = inhibition was -7.19% [at 11.4 µM] (inactive).

`CC1=C(\C=C/C(C)=C/C=C\C(C)=C\C(=O)O)C(C)(C)CCC1`: the AC50 result is “inactive and 20 µM (active)”.

For `O=S(=O)(c1ccccc1)N1CCC2(CC1)CN(Cc1ccccc1)C2`, the AC50 entry is “inactive”.

For `Cc1ccc(OCCCOc2cccc3cccnc23)cc1C`, the AC50 is 2.82 µM (active).

For `Cc1ccc(OCC(=O)NC2=NCCS2)cc1`, the concentration at half-maximal activity (AC50) was 8.91 µM (active).

For `C/C(=N/NS(=O)(=O)c1ccc(C)cc1)P(=O)(O)O`, the activity, negative = inhibition was -10% [at 11.4 µM] (inactive).

For `c1ccc(CCc2cccnc2)nc1`, the AC50 was 0.398 µM (active).

On to `CCCCC#Cc1ccccc1CC(=O)Nc1ccccc1`, for which the concentration at half-maximal activity (AC50) was 2.51 µM (active).

As to `COCCNC(=O)Cn1cnc2ccc(S(=O)(=O)N3CCC(C)CC3)cc2c1=O`, the AC50 entry is “inactive”.

On to `COc1ccc(NC(=S)N(CCc2nc3cc(C)c(C)cc3[nH]2)Cc2cccnc2)cc1`, for which the AC50 is 15.8 µM (active).

With `O=C(/C=C/c1cccc(Cl)c1)Nc1ccncc1`, the concentration at half-maximal activity (AC50) was 2 µM (active).

Regarding `CC1CC2(CCCCC2)N2C(=O)C(=O)c3cccc1c32` (stereo not given), the AC50 is 2.24 µM (active).

Take `Nc1nc(Br)c2ccccc2c1-c1ccc(F)cc1`: the concentration at half-maximal activity (AC50) was 1.26 µM (active).

Turning to `Cc1cccc(CNc2ncncc2-c2cccc(NS(C)(=O)=O)c2)c1`, the half-maximal activity concentration (AC50) is 12.6 µM (active).

For `CC(=O)c1ccc(-n2c(CCC(=O)O)ccc2-c2cccs2)cc1`, the AC50 is 14.1 µM (active).

`C[C@H](N[C@@H](C)COc1ccccc1)[C@H](O)c1ccc(O)cc1`: the half-maximal activity concentration (AC50) was 5.01 µM (active).

Regarding `NCCCc1ccc2oc3ccccc3c2c1`, the concentration at half-maximal activity (AC50) is 0.0316 µM (active).

`CCOC(=O)N1CCC(NC(=O)C2CCN(S(=O)(=O)N3CCCC3)CC2)CC1`: the AC50 entry was “inactive”.

Regarding `COc1c(N2CCN(C(=S)Nc3ccc(F)cc3)C(C)C2)c(F)cc2c(=O)c(C(=O)O)cn(C3CC3)c12` (stereo not given), the AC50 result was “inactive”.

Turning to `Cn1c(=O)n2n(c1=O)[C@H]1[C@H](O)[C@H]3O[C@H]3C(=O)[C@H]1CC2`, the activity, negative = inhibition was -12.9% [at 11.4 µM] (inactive).

As to `NCC(=O)Nc1ccccc1`, the AC50 was 2.51 µM (active).

As for `CO[C@]1(NC(=O)C2SC(=C(C(N)=O)C(=O)O)S2)C(=O)N2C(C(=O)O)=C(CSc3nnnn3C)CS[C@H]21` (stereo not given in full), the AC50 entry was “inactive”.

`CC(C)(C)OC(=O)[C@H]([C@@H]1N[C@@H](C(=O)O)C(C)(C)S1)N1C(=O)c2ccccc2C1=O`: the activity, negative = inhibition is -1.41% [at 2.29 µM] (inactive).

With `Cc1cccc(N(C)S(=O)(=O)c2ccc3[nH]c(=O)c(=O)[nH]c3c2)c1`, the AC50 entry was “inactive”.

Take `O=C(Cc1csc(Nc2nc(=S)[nH]c3ccccc23)n1)NCc1cccc(Cl)c1`: the AC50 was 4.47 µM (active).

On to `c1nc(NC2CCNCC2)c2cc(-c3ccoc3)ccc2n1`, for which the concentration at half-maximal activity (AC50) is 25.1 µM (active).

As to `CN(c1ccccc1)c1ccc(/C=c2\s/c(=C(/C#N)C(=O)C(C)(C)C)n(Cc3ccco3)c2=O)cc1`, the AC50 entry is “inactive”.

On to `Cc1ccc(C)c(C(=N)c2ccccc2Cc2ccccc2)c1`, for which the activity, negative = inhibition was -6.82% [at 2.29 µM] (inactive).

For `C=CCc1cc(C=O)cc(OC)c1OCc1ccc(Cl)cc1`, the AC50 was 1.12 µM (active).

Take `CN(C)Cc1ccccc1-c1cncnc1NCc1cccs1`: the AC50 is 25.1 µM (active).

For the compound `N#Cc1c(NC(=O)CCN2C(=O)c3ccccc3C2=O)oc(-c2ccccc2)c1-c1ccccc1`, the AC50 was 2.24 µM (active).

As for `c1cncc(-c2cc(NCc3cccs3)ncn2)c1`, the concentration at half-maximal activity (AC50) is 1 µM (active).

Turning to `C[C@@H]1c2cccc(O)c2C(O)=C2C(=O)[C@@]3(O)C(O)=C(C(N)=O)C(=O)[C@@H](N(C)C)[C@@H]3[C@@H](O)[C@@H]21`, the AC50 entry was “inactive”.

Consider `COc1ccc(CCNC(=O)C2CCN(S(=O)(=O)N3CC(C)CC(C)C3)CC2)cc1OC` (stereo not given), for which the AC50 entry was “inactive”.

As for `C=CCNC(=S)N/N=C/c1ccc(-c2cc(Cl)ccc2Cl)o1`, the concentration at half-maximal activity (AC50) is 0.112 µM (active).

Turning to `Fc1ccc2nc3[nH]c4ccccc4c3nc2c1`, the half-maximal activity concentration (AC50) was 1 µM (active).

Take `CC[C@@]1(O)C(=O)OCc2c1cc1n(c2=O)Cc2cc3c(CN(C)C)c(O)ccc3nc2-1`: the activity, negative = inhibition is -17.9% [at 2.29 µM] (inactive).

With `Cc1ccccc1-c1nccc(NCc2cccs2)n1`, the AC50 is 0.501 µM (active).

Consider `CCc1cccc(CC)c1NC(=O)CN(CC(=O)O)CC(=O)O`, for which the AC50 result was “inactive”.

For the compound `Cc1cnc(CNc2ncncc2-c2ccc(N(C)C)cc2)cn1`, the AC50 was 3.16 µM (active).

Turning to `CC(C)=CC(=O)OCC(=O)Nc1ncc(Cl)c(C)c1Cl`, the concentration at half-maximal activity (AC50) was 25.1 µM (active).

For `Cc1noc(C)c1-c1ccc2ncnc(N(C)C)c2c1`, the AC50 is 0.631 µM (active).

`O=C(NCCc1ccc(Cl)cc1)Nc1cccc(Cl)c1`: the AC50 is 4.47 µM (active).

Regarding `Cc1ccc(S(=O)(=O)N[C@H]2COC(=O)[C@@H](Cc3ccccc3)NC(=O)[C@@H](C)COC(=O)C/C=C\[C@@H]2C)cc1`, the activity, negative = inhibition was -7.75% [at 11.4 µM] (inactive) and -3.67% [at 11.4 µM] (inactive).

On to `CC1(C)OC[C@@H]2O[C@H](n3cnc4c(N)nc(Cl)nc43)[C@@H](OS(C)(=O)=O)[C@@H]2O1`, for which the activity, negative = inhibition is -14.5% [at 2.29 µM] (inactive).

Take `NS(=O)(=O)c1ccc(N=Nc2ccc(O)c(C(=O)O)c2)cc1`: the activity, negative = inhibition is -20.9% [at 11.4 µM] (inactive).

For `CCN1C(=O)[C@H]2[C@H]3[C@H](O)[C@H](O)C/C(=N/O[C@@H](C)c4cn([C@H]5COC[C@H]5O)nn4)[C@@H]3CC[C@@H]2C1=O`, the activity, negative = inhibition was -9.43% [at 11.4 µM] (inactive).

For `FC(F)(F)c1nnc2c(Sc3ccc(Cl)cc3)nc3ccccc3n12`, the half-maximal activity concentration (AC50) was 0.1 µM (active).

Take `C[C@@H]1CCN=C(N)S1`: the AC50 entry is “inactive”.

`Cc1ccc(NC(=S)NCCN2CCOCC2)cc1C`: the AC50 entry was “inactive”.

Regarding `Cn1ncc2c(Cl)ncnc21`, the activity, negative = inhibition was -5.24% [at 11.4 µM] (inactive).

As for `COc1ccc(C(C)(C)C)cc1NC(=O)c1cncc(Br)c1`, the half-maximal activity concentration (AC50) was 1 µM (active).

For `CCOC(=O)c1c(CC(C)C)csc1NC=O`, the AC50 was 0.224 µM (active).

Consider `Cc1nc2cnc(N3CCN(C)CC3)nc2n(Cc2ccc(F)cc2)c1=O`, for which the AC50 entry is “inactive”.

For the compound `CCOc1cc(CC(=O)N[C@@H](CC(C)C)c2ccccc2N2CCCCC2)ccc1C(=O)O`, the activity, negative = inhibition is 1.45% [at 25.6 µM] (inactive).

Consider `CN1[C@@H]2CC[C@H]1CC(OC(c1ccccc1)c1ccccc1)C2` (stereo not given in full), for which the AC50 result was “inactive”.

Take `Cc1cc(C)c(NC(=O)C[C@H](CC(=O)O)c2cccc3ccccc23)c(C(=O)N2CCC3(CCCC3)CC2)c1`: the AC50 result was “inactive”.

On to `Cc1ccc2nc(N3CCN(S(=O)(=O)c4ccc5c(c4)OCCO5)CC3)c(C#N)cc2c1`, for which the AC50 result was “inactive”.

Regarding `Cc1ccc(OCCOCCn2ccnc2)c(Br)c1`, the AC50 was 0.282 µM (active).

As for `c1ccc2c(c1)c1ccccc1n2Cn1c2ccccc2c2ccccc21`, the AC50 is 0.251 µM (active).

Regarding `O=C1CC[C@H](N2C(=O)c3ccccc3C2=O)C(=O)N1`, the AC50 entry was “inactive”.

As usually defined, the AC50 is the midpoint of the concentration-response curve, whichever way the signal moves.
